About 83,000 compounds went through this panel and 20% of them were active in at least one assay; those are over-represented in the sample as a whole.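 Testing used 96-well plates and a 48-hour single-concentration exposure. Example: -40 means 40% of the starting cells died.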 Unmarked numbers belong to inactive results. The source made the active and inactive calls. Rule for the calls: active = growth percent below 10; inactive = the rest.
tested on: SK-OV-3 ovarian; assay: NCI-60 one-dose screen, 48 h (100 = growth as untreated, 0 = no growth, -100 = all killed); conditions: 10 µM unless noted

Row | SMILES | growth
1 | COc1ccc(C(=O)N2CCN(C(=O)c3cc(OC)c(OC)c(OC)c3)CC2)cc1OCCCCOc1cc2c(cc1OC)C(=O)N1CCC[C@H]1C=N2 | 108%
2 | Cn1c(-c2nonc2NC(=O)c2ccc(F)cc2)nc2ccccc21 | 111%
3 | O=C(NCCCN1CCN(CCCNC(=O)C2CCCCC2)CC1)C1CCCCC1 | 91.6%
4 | c1cc(-c2ccc3c(c2)OCO3)n2nccc2n1 | 106%
5 | O=C(CN1CCN(c2cc3c(cc2F)c(=O)c(C(=O)O)cn3C2CC2)CC1)Nc1ccc(C(=O)/C=C/c2ccc(Cl)cc2)cc1 | 110%
6 | CC(Cc1nnc(SCC(=O)Nc2ccc(I)cc2)n1N)c1ccccc1 (stereo unspecified) | 97.8%
7 | Cc1ccc2c(c1)C(C)Cc1c(ncnc1-n1cnc3ccccc31)N2C (stereo unspecified) | 43.5%
8 | CC1CCc2c(sc(NC(=O)CSc3nnc4ccccn34)c2C(N)=O)C1 (stereo unspecified) | 131%
9 | CC(=O)c1cc(C(=O)c2ccc3c(c2)Sc2ccccc2N3)c2cc(C)ccn12 | 16.6%
10 | CN(C)c1nc(N)c(N=O)c(N)n1 | 99.2%
11 | CC[C@H](C)[C@H]1NC(=O)[C@@H](N[C@](C)(O)[C@@H](N)CC(C)C)[C@@H](C)OC(=O)[C@H](Cc2ccc(OC)cc2)N(C)C(=O)[C@@H]2CCCN2C(=O)[C@H](CC(C)C)NC(=O)[C@@H](C)C(=O)[C@H](C(C)C)OC(=O)C[C@@H]1O | -13% (active)
12 | Cc1nc2scc(-c3ccccc3)n2c(=O)c1CCO | 105%
13 | Cc1ccc(Cn2c(-c3nonc3N)nc3ccccc32)cc1 | 80.4%
14 | COc1cc(Cn2c(-c3nonc3N)nc3ccccc32)ccc1C | 29.9%
15 | COc1ccc(/C=N/NC(=O)Cn2c(Cc3cccc4ccccc34)nc3ccccc32)cc1 | 106%
16 | Cc1ccc(Cn2c(-c3cccs3)nc3ccccc32)cc1 | 100%
17 | Cc1ccc(OCCn2c(C)nn(-c3ccc(Cl)cc3)c2=O)cc1 | 113%
18 | COc1ccc(-c2nc(-c3ccccc3)c(-c3ccccc3)n2C2CC2)cc1OC1CCCCC1 | 89.4%
19 | COc1cc(/C=C2\CCCC3=C2NC(C)=NC3c2cc(OC)c(OC)c(OC)c2)cc(OC)c1OC (stereo unspecified) | 43.9%

Row | SMILES | growth
20 | CCN1C(=O)N[C@H]2[C@@H]3NC(=O)c4ccc(Cl)n4[C@@H]3C[C@]21O | 28.6%
21 | CC(C(=O)n1cc(-c2ccccc2)c(-c2ccccc2)c1)c1ccccc1 (stereo unspecified) | 105%
22 | CC(Br)C(OC(=O)c1ccccc1Cl)c1cc2c(cc1Br)OCO2 (stereo unspecified) | 124%
23 | CCC(c1cccc(Br)c1)C(C(=O)O)c1ccc(OC)cc1 (stereo unspecified) | 107%
24 | COC(=O)CCCCN=Cc1c(O)c(O)c(C(C)C)c2cc(C)c(-c3c(C)cc4c(C(C)C)c(O)c(O)c(C=NCCCCC(=O)OC)c4c3O)c(O)c12 | 40.1%
25 | Cc1cc(C(=O)CSc2nc3ccccc3c(=O)[nH]2)c(C)n1C | 108%
26 | Cn1cc(C=O)c2ccccc21 | 101%
27 | CC(=O)N1Cc2ccccc2C(C)Cc2cc(Cl)ccc21 (stereo unspecified) | 108%
28 | Cn1c(=O)c2c(nc3n2CCN(CCc2ccc(OCCN4CCOCC4)cc2)C3)n(C)c1=O | 118%
29 | O=C(/C=C/c1ccccc1)n1c(-c2ccc(Cl)cc2)nc2ccccc21 | 24%
30 | COc1cc(C2CC(c3c(C)[n+]([O-])c4ccccc4[n+]3[O-])=NN2)cc(OC)c1OC (stereo unspecified) | 103%
31 | CCOC(=O)c1cc(/C(=N\O)c2cc(OC)c(OC)c(OC)c2)n2c(C)cccc12 | 38.4%
32 | COC(=O)CCCCCCN=Cc1c(O)c(O)c(C(C)C)c2cc(C)c(-c3c(C)cc4c(C(C)C)c(O)c(O)c(C=NCCCCCCC(=O)OC)c4c3O)c(O)c12 | 64.8%
33 | COc1ccc(/C(=N/O)c2cc(OC)c(OC)c(OC)c2)c(OC)c1N | 35.7%
34 | COc1ccc(-n2c(C)cc(-c3ccccc3)c2C)cc1 | 83.2%
35 | N#CC1=C(N)OC2=C(C(=O)CCC2)C1c1ccco1 (stereo unspecified) | 98.2%
36 | C=CCc1cc(Cl)cc2c(OC(C)=O)c(C(C)=O)c(-c3ccccc3)nc12 | 99.9%
37 | COc1cc(/C=C/C(=O)c2ccc(NC(=O)CN3CCN(c4cc5c(cc4F)c(=O)c(C(=O)O)cn5C4CC4)CC3)cc2)cc(OC)c1OC | 33.3%
38 | COc1ccc(/C(=N\O)c2cc(OC)c(OC)c(OC)c2)c(OC)c1N | 43%

tested on: IGROV1 ovarian; assay: as above; conditions: 10 µM unless noted

Row | SMILES | growth
39 | COc1ccc(C(=O)N2CCN(C(=O)c3cc(OC)c(OC)c(OC)c3)CC2)cc1OCCCCOc1cc2c(cc1OC)C(=O)N1CCC[C@H]1C=N2 | -18.9% (active)
40 | Cn1c(-c2nonc2NC(=O)c2ccc(F)cc2)nc2ccccc21 | 104%
41 | O=C(NCCCN1CCN(CCCNC(=O)C2CCCCC2)CC1)C1CCCCC1 | 104%
42 | c1cc(-c2ccc3c(c2)OCO3)n2nccc2n1 | 102%
43 | O=C(CN1CCN(c2cc3c(cc2F)c(=O)c(C(=O)O)cn3C2CC2)CC1)Nc1ccc(C(=O)/C=C/c2ccc(Cl)cc2)cc1 | 121%
44 | CC(Cc1nnc(SCC(=O)Nc2ccc(I)cc2)n1N)c1ccccc1 (stereo unspecified) | 8.44% (active)
45 | Cc1ccc2c(c1)C(C)Cc1c(ncnc1-n1cnc3ccccc31)N2C (stereo unspecified) | 37.6%
46 | CC1CCc2c(sc(NC(=O)CSc3nnc4ccccn34)c2C(N)=O)C1 (stereo unspecified) | 33.8%
47 | CC(=O)c1cc(C(=O)c2ccc3c(c2)Sc2ccccc2N3)c2cc(C)ccn12 | 27.8%
48 | CN(C)c1nc(N)c(N=O)c(N)n1 | 110%
49 | CC[C@H](C)[C@H]1NC(=O)[C@@H](N[C@](C)(O)[C@@H](N)CC(C)C)[C@@H](C)OC(=O)[C@H](Cc2ccc(OC)cc2)N(C)C(=O)[C@@H]2CCCN2C(=O)[C@H](CC(C)C)NC(=O)[C@@H](C)C(=O)[C@H](C(C)C)OC(=O)C[C@@H]1O | -13.4% (active)
50 | Cc1nc2scc(-c3ccccc3)n2c(=O)c1CCO | 98.1%
51 | Cc1ccc(Cn2c(-c3nonc3N)nc3ccccc32)cc1 | 67.2%
52 | COc1cc(Cn2c(-c3nonc3N)nc3ccccc32)ccc1C | 47.6%
53 | COc1ccc(/C=N/NC(=O)Cn2c(Cc3cccc4ccccc34)nc3ccccc32)cc1 | 108%
54 | Cc1ccc(Cn2c(-c3cccs3)nc3ccccc32)cc1 | 81.8%
55 | Cc1ccc(OCCn2c(C)nn(-c3ccc(Cl)cc3)c2=O)cc1 | 112%
56 | COc1ccc(-c2nc(-c3ccccc3)c(-c3ccccc3)n2C2CC2)cc1OC1CCCCC1 | 63.1%
57 | COc1cc(/C=C2\CCCC3=C2NC(C)=NC3c2cc(OC)c(OC)c(OC)c2)cc(OC)c1OC (stereo unspecified) | 30.7%

Row | SMILES | growth
58 | CCN1C(=O)N[C@H]2[C@@H]3NC(=O)c4ccc(Cl)n4[C@@H]3C[C@]21O | 1.44% (active)
59 | CC(C(=O)n1cc(-c2ccccc2)c(-c2ccccc2)c1)c1ccccc1 (stereo unspecified) | 111%
60 | CC(Br)C(OC(=O)c1ccccc1Cl)c1cc2c(cc1Br)OCO2 (stereo unspecified) | 68.9%
61 | CCC(c1cccc(Br)c1)C(C(=O)O)c1ccc(OC)cc1 (stereo unspecified) | 99.3%
62 | COC(=O)CCCCN=Cc1c(O)c(O)c(C(C)C)c2cc(C)c(-c3c(C)cc4c(C(C)C)c(O)c(O)c(C=NCCCCC(=O)OC)c4c3O)c(O)c12 | 26.4%
63 | Cc1cc(C(=O)CSc2nc3ccccc3c(=O)[nH]2)c(C)n1C | -33.9% (active)
64 | Cn1cc(C=O)c2ccccc21 | 88.6%
65 | CC(=O)N1Cc2ccccc2C(C)Cc2cc(Cl)ccc21 (stereo unspecified) | 102%
66 | Cn1c(=O)c2c(nc3n2CCN(CCc2ccc(OCCN4CCOCC4)cc2)C3)n(C)c1=O | 108%
67 | O=C(/C=C/c1ccccc1)n1c(-c2ccc(Cl)cc2)nc2ccccc21 | 10.4%
68 | COc1cc(C2CC(c3c(C)[n+]([O-])c4ccccc4[n+]3[O-])=NN2)cc(OC)c1OC (stereo unspecified) | 16.2%
69 | CCOC(=O)c1cc(/C(=N\O)c2cc(OC)c(OC)c(OC)c2)n2c(C)cccc12 | 52.5%
70 | COC(=O)CCCCCCN=Cc1c(O)c(O)c(C(C)C)c2cc(C)c(-c3c(C)cc4c(C(C)C)c(O)c(O)c(C=NCCCCCCC(=O)OC)c4c3O)c(O)c12 | 29.3%
71 | COc1ccc(/C(=N/O)c2cc(OC)c(OC)c(OC)c2)c(OC)c1N | 55%
72 | COc1ccc(-n2c(C)cc(-c3ccccc3)c2C)cc1 | 72%
73 | N#CC1=C(N)OC2=C(C(=O)CCC2)C1c1ccco1 (stereo unspecified) | 107%
74 | C=CCc1cc(Cl)cc2c(OC(C)=O)c(C(C)=O)c(-c3ccccc3)nc12 | 82.3%
75 | COc1cc(/C=C/C(=O)c2ccc(NC(=O)CN3CCN(c4cc5c(cc4F)c(=O)c(C(=O)O)cn5C4CC4)CC3)cc2)cc(OC)c1OC | -1.19% (active)
76 | COc1ccc(/C(=N\O)c2cc(OC)c(OC)c(OC)c2)c(OC)c1N | 46.1%

Source: PubChem BioAssay (NCI)
